About 83,000 compounds went through this panel and 20% of them were active in at least one assay; those are over-represented in the sample as a whole.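 A percent growth of 40 corresponds to 60% growth inhibition; 0 means no net growth; -100 means all cells died. Active threshold: below 10.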 Calls of active or inactive are those of the source.

The assay concerns MDA-MB-468 breast. Briefly: NCI-60 one-dose screen, 48 h (100 = growth as untreated, 0 = no growth, -100 = all killed). Particulars: 10 µM unless noted.
Regarding `COc1cc(-c2c(C#N)c(-c3cccs3)nc3c2c(-c2ccccc2)nn3-c2ccccc2)ccc1O`, the growth was 95.4% (inactive).

As to `C=C1SC(=Nc2c(C)cccc2C)N(c2nc(Cl)nc(Cl)n2)C12CCCCC2`, the growth was 101% (inactive).

Turning to `N#Cc1ccccc1-c1ccc(CN2C(=O)S/C(=C\c3ccc(Br)cc3)C2=O)cc1`, the growth was 112% (inactive).

For the compound `CN(C)c1ccc(C(c2ccccc2)c2ccc(N(C)C)cc2)cc1`, the growth was 103% (inactive).

Take `O=C(/C=C/c1cccc(O)c1)c1ccc(O)cc1`: the growth is 40.9% (inactive).

For the compound `Nc1nc(SCC#CCCl)c2[nH]cnc2n1`, the growth was -6.97% (active).

In the case of `C=CCn1c(SCC(=O)Nc2ccc(C(=O)/C=C/c3cc(OC)c(OC)c(OC)c3)cc2)nnc1-c1cc(-c2ccc(S(C)(=O)=O)cc2)nc2ccccc12`, the growth is 88.8% (inactive).

As to `S=C(N/N=C/c1cc(Cl)cc(Cl)c1)NC12CC3CC(CC(C3)C1)C2`, the growth was 104% (inactive).

Take `CNCCNc1nc2ccccc2c2c(=O)c3cccc(OC)c3sc12`: the growth was 20.9% (inactive).

As to `N#Cc1c(Nc2cccc(Cl)c2)sc(C(=O)c2cc3cc(Cl)ccc3o2)c1N`, the growth was 100% (inactive).

As to `O=C(O)CC1CCCCC1c1ccccc1` (stereo not given), the growth was 105% (inactive).

Regarding `CC(C(=O)O)N1C(N)=NNC1c1ccccc1O` (stereo not given), the growth is 104% (inactive).

Take `O=C1C(Cl)=C(N=Nc2c(Cl)c(O)c3ccccc3c2O)C(=O)c2ccccc21`: the growth is 66.3% (inactive).

Turning to `COc1ccc2nc3cc(Cl)ccc3c(Nc3ccc(O)cc3)c2c1`, the growth is 46% (inactive).

`COc1cc(-c2nc(N)n(CC(=O)Nc3ccc(/C(C)=N\O)cc3)n2)cc(OC)c1OC`: the growth is 104% (inactive).

As for `CC[C@H](Nc1nc(N)nc(C)c1C#N)c1nc2cccc(NCc3ccc(C(=O)NO)cc3)c2c(=O)n1-c1ccccc1`, the growth is 3.26% (active).

`C#C[C@@]1(O)[C@@H](CO)O[C@@H](n2ccc3c(N)ncnc32)[C@@H]1O`: the growth is -45.3% (active).

Consider `CC(C)(C)OC(=O)N1CCc2c(sc3ncnc(N/N=C/c4cccc(Br)c4)c23)C1`, for which the growth was 52.2% (inactive).

On to `O=C1CCCC1[n+]1ccccc1` (stereo not given), for which the growth was 120% (inactive).

For the compound `Cc1cc(N2CCCCCC2)nc(N2CCN(CC(=O)Nc3ccc4c(ccn4Cc4ccccc4)c3)CC2)n1`, the growth was 17.4% (inactive).

Turning to `COc1cc(-c2nn(-c3ccc(NC(=O)Nc4cc(C(F)(F)F)cc(C(F)(F)F)c4)cc3)cc2-c2ccncc2)ccc1Cl`, the growth was -15.2% (active).

Consider `O=C(Nc1cccnc1Nc1ccc(Cl)cc1)c1cn(Cc2ccc(F)cc2)nn1`, for which the growth was 99.5% (inactive).

For `COc1ccc2c(c1)C(=O)/C(=C/c1ccc(O)cc1)O2`, the growth was -28.5% (active).

For the compound `C=CCN1CCCC1=O`, the growth was 96.5% (inactive).

With `c1ccc(Cn2cnc3ccc(-c4nc(-c5ccc6c(c5)ncn6C5CCCCC5)cn5ccnc45)cc32)cc1`, the growth was -35.7% (active).

`CC(=O)OCC(=O)[C@@]1(O)CC[C@H]2[C@@H]3CC[C@@H]4C[C@H](O)CC[C@]4(C)[C@H]3C(=O)C[C@@]21C`: the growth is 98.1% (inactive).

Turning to `OCC(O)C(O)C(O)C(/C=N/Nc1ccccc1)=N/Nc1ccccc1` (stereo not given), the growth was 68% (inactive).

For `C/C(Cc1ccccc1)=N\O`, the growth was 106% (inactive).

In the case of `COc1ccc(Cn2cc3c(c2-c2ccccc2)CCc2cnoc2-3)cc1OC`, the growth is -9% (active).

Consider `O=S(=O)(NCCNc1cc(-c2cn(-c3ccccc3)nc2-c2cccc(O)c2)ccn1)c1cccc(F)c1`, for which the growth is 15.2% (inactive).

`COc1ccc2nc3nc4ccc[nH]c4cc3c2c1`: the growth is -36.6% (active).

For `CCN(CC)CC(O)CNc1c2ccc(Cl)cc2nc2ccc(OC)cc12` (stereo not given), the growth is -48.3% (active).

For the compound `C[C@H]1c2ccccc2CN1CCCOc1cc2c(cc1OCC1CC1)C1(CCCC1)C(N)=N2`, the growth is 29.2% (inactive).

Turning to `Cc1cccc2c(=O)c3c(sc12)c(NCCN)nc1ccccc13`, the growth is -57.3% (active).

Regarding `C=CCC(O)C=C` (stereo not given), the growth was 102% (inactive).

Take `COc1ccc(C2Nc3ncnc(N)c3N=C3c4ccccc4C(=O)C32)cc1` (stereo not given): the growth was 86.1% (inactive).

For `COc1ccccc1-n1c(-c2csc(NC(C)=O)n2)n[nH]c1=S`, the growth was 100% (inactive).

Turning to `c1ccc2c(c1)oc1c3cccnc3ccc21`, the growth was -62% (active).

For the compound `C1=CN2CC(c3ccccc3)=NNC2c2ccccc21` (stereo not given), the growth was 82.5% (inactive).

For `Cc1ccc(NC(=O)N[C@@H](Cc2cc(F)cc(F)c2)C(=O)NC2C(=O)N3C[C@H](O)C[C@H]3C(=O)N3CCCC[C@H]3C(=O)N[C@@H](CO)C(=O)N3C[C@H](C)C[C@H]3C(=O)O[C@H]2C)c(F)c1` (stereo not given in full), the growth is -2.72% (active).

Source of the values: PubChem BioAssay (NCI).
